The source of these data is the antibiotic and cytotoxicity screens of Wong et al. (2023).

The whole screen tested about 39,000 compounds, of which about 1,500 (3.8%) were called active. The sample as a whole holds a higher share of actives than the screen did.

The experiment relates to HSkMC (human skeletal muscle cells). Nature of the experiment: cytotoxicity call (relative viability < 0.9). As to conditions: 10 µM.
Take `C[C@H]1CN([C@@H](C)CO)C(=O)c2cccc(NC(=O)Nc3cccc4ccccc34)c2O[C@H]1CN(C)C(=O)Nc1cccc2ccccc12`: the cytotoxicity call is “inactive”.

Take `O=S(=O)(N1CCOCC1)N1CCCN(S(=O)(=O)N2CCOCC2)CC1`: the cytotoxicity call was “inactive”.

For `C[C@@H]1CN([C@H](C)CO)C(=O)Cc2cc(NC(=O)CCC(F)(F)F)ccc2O[C@H]1CN(C)Cc1ccc(Cl)c(Cl)c1`, the cytotoxicity call was “inactive”.

With `Cc1ncc(NC(=O)c2ccc(CN3CCN(C)CC3)c(C(F)(F)F)c2)cc1Nc1nccc(-c2cccnc2)n1`, the cytotoxicity call is “inactive”.

`C[C@@H]1CN([C@@H](C)CO)C(=O)c2ccccc2-c2ccccc2CO[C@@H]1CN(C)C(=O)Nc1ccc(F)cc1`: the cytotoxicity call is “inactive”.

With `C[C@@H]1CN([C@@H](C)CO)C(=O)Cc2cc(NC(=O)Cc3ccccc3)ccc2O[C@H]1CN(C)Cc1ccc(Cl)c(Cl)c1`, the cytotoxicity call is “inactive”.

Take `COc1ccc(S(=O)(=O)Nc2ccc3c(c2)C(=O)N([C@@H](C)CO)C[C@H](C)[C@@H](CN(C)C(=O)Nc2c(C)noc2C)O3)cc1`: the cytotoxicity call was “inactive”.

As for `C[C@@H]1CN([C@H](C)CO)C(=O)c2cc(NS(=O)(=O)c3cccs3)ccc2O[C@@H]1CN(C)Cc1ccc(Cl)c(Cl)c1`, the cytotoxicity call is “inactive”.

With `CC(C)CC#Cc1cnc2c(c1)C(=O)N([C@H](C)CO)C[C@@H](C)[C@H](CN(C)C(=O)CCN1CCCCC1)O2`, the cytotoxicity call was “inactive”.

Consider `C[C@H]1CN([C@@H](C)CO)C(=O)Cc2cc(NC(=O)Nc3ccc(C(F)(F)F)cc3)ccc2O[C@@H]1CN(C)C(=O)Nc1ccccc1`, for which the cytotoxicity call was “inactive”.

For `C[C@H](CO)N1C[C@H](C)[C@H](CN(C)S(=O)(=O)c2cn(C)cn2)Oc2ccc(NC(=O)Cc3ccccc3)cc2C1=O`, the cytotoxicity call was “inactive”.

As to `CCOC(=O)c1cc2c(c(-c3cccc(-c4cccc(F)c4)c3)n1)[C@H](CCO)N(S(=O)C(C)(C)C)C2` (stereo partly drawn), the cytotoxicity call is “inactive”.

Turning to `C[C@@H]1CN([C@@H](C)CO)C(=O)c2cc(NS(=O)(=O)c3ccc(Cl)cc3)ccc2O[C@H]1CN(C)Cc1ccc(Cl)c(Cl)c1`, the cytotoxicity call is “active”.

On to `COc1cccc(C#Cc2ccc([C@H]3[C@H](CO)N4C(=O)CN(S(=O)(=O)c5ccccc5C)C[C@@H]34)cc2)c1`, for which the cytotoxicity call is “inactive”.

On to `Cc1ccc(C(=O)N(CCCN)[C@@H](c2oc3cc(Cl)ccc3c(=O)c2Cc2ccccc2)C(C)C)cc1`, for which the cytotoxicity call was “active”.

For the compound `C[C@@H]1CN([C@H](C)CO)C(=O)Cc2cc(NS(=O)(=O)c3cccs3)ccc2O[C@@H]1CN(C)Cc1ccncc1`, the cytotoxicity call is “inactive”.

Take `COc1ccc(CCNC(=O)[C@@]2(Sc3ccc(C)cc3)CC(=O)N(C3CCCCC3)[C@@H]2c2ccc(CO)cc2I)cc1`: the cytotoxicity call is “inactive”.

Take `Cc1cc2c(cc1C)N[C@@H](CC(N)=O)C(=O)N2`: the cytotoxicity call was “inactive”.

`Cc1ccc(S(=O)(=O)N(C)C[C@@H]2Oc3ccc(NS(=O)(=O)c4cccs4)cc3C(=O)N([C@@H](C)CO)C[C@@H]2C)cc1`: the cytotoxicity call is “inactive”.

`C[C@@H]1CCCCO[C@@H](CN(C)C(=O)C2CCCCC2)[C@@H](C)CN([C@H](C)CO)C(=O)c2cc(NS(=O)(=O)c3ccc(Cl)cc3)ccc2O1`: the cytotoxicity call is “active”.

Regarding `CCO[C@@H]1OC(C(=O)N2CCOCC2)=C[C@H](c2coc3ccccc3c2=O)[C@H]1CCCOC(=O)NCCCCCC(=O)NO`, the cytotoxicity call was “inactive”.

`COc1ccc(S(=O)(=O)Nc2cccc3c2O[C@@H](CN(C)S(=O)(=O)c2ccccc2)[C@H](C)CN([C@@H](C)CO)C3=O)cc1`: the cytotoxicity call is “inactive”.

In the case of `C[C@H](CO)N1C[C@H](C)[C@@H](CN(C)Cc2ccc(C(F)(F)F)cc2)Oc2ccc(NC(=O)Nc3ccc(C(F)(F)F)cc3)cc2CC1=O`, the cytotoxicity call was “active”.

Take `COCC#Cc1ccc2c(c1)O[C@H](CN(C)S(=O)(=O)c1ccc(F)cc1)[C@@H](C)CN([C@H](C)CO)S2(=O)=O`: the cytotoxicity call was “inactive”.

Take `Cc1cc(-c2cc(OC(=O)c3ccccc3)ccc2Cl)cc2nnc(Nc3ccc(OCCN4CCCC4)cc3)nc12`: the cytotoxicity call was “active”.

For the compound `O=S(=O)(N1CCOCC1)n1nnc2ccccc21`, the cytotoxicity call was “inactive”.

Turning to `C[C@H](CO)N1C[C@H](C)[C@H](CN(C)Cc2ccc(C(F)(F)F)cc2)Oc2c(NC(=O)Nc3ccc4c(c3)OCO4)cccc2C1=O`, the cytotoxicity call is “inactive”.

Take `C[C@@H]1CN([C@H](C)CO)C(=O)Cc2cc(NC(=O)CCCCCC(=O)Nc3ccccc3N)ccc2O[C@H]1CN(C)Cc1ccc(-c2ccccc2)cc1`: the cytotoxicity call is “inactive”.

Regarding `COc1ccc(S(=O)(=O)N[C@H]2C=C[C@H](CC(=O)N3CCC(Cc4ccccc4)CC3)O[C@@H]2CO)cc1`, the cytotoxicity call was “inactive”.

As to `CCC(=O)OC(CC(=O)O)C[N+](C)(C)C.[Cl-]` (stereo not drawn), the cytotoxicity call was “inactive”.

As to `Cc1[nH]c(/C=C2\C(=O)Nc3ccc(S(=O)(=O)Cc4c(Cl)cccc4Cl)cc32)c(C)c1C(=O)N1CCC[C@@H]1CN1CCCC1`, the cytotoxicity call is “active”.

With `COc1ccc(NC(=O)Nc2ccc3c(c2)C(=O)N([C@@H](C)CO)C[C@H](C)[C@H](CN(C)Cc2ccc(C(F)(F)F)cc2)O3)cc1`, the cytotoxicity call was “inactive”.

With `COC1=C(OC)C(=O)C(CC=C(C)CCC=C(C)CCC=C(C)CCC=C(C)CCC=C(C)CCC=C(C)CCC=C(C)CCC=C(C)CCC=C(C)CCC=C(C)C)=C(C)C1=O`, the cytotoxicity call is “inactive”.

For the compound `COc1ccc(NC(=O)Nc2ccc3c(c2)C(=O)N([C@H](C)CO)C[C@@H](C)[C@@H](CN(C)CC2CCCCC2)OCCCC[C@@H](C)O3)cc1`, the cytotoxicity call is “active”.

Consider `C[C@@H]1CN([C@H](C)CO)C(=O)c2cccc(NC(=O)Nc3cccc4ccccc34)c2O[C@@H]1CN(C)C(=O)Nc1ccc(C(F)(F)F)cc1`, for which the cytotoxicity call is “active”.

Consider `CN1CCC(=C2c3ccccc3Sc3ccccc32)CC1.O=C(O)C=CC(=O)O`, for which the cytotoxicity call is “inactive”.

For `C[C@@H]1CN([C@@H](C)CO)C(=O)Cc2cc(NC(=O)C3CCCCC3)ccc2O[C@H]1CN(C)S(C)(=O)=O`, the cytotoxicity call is “inactive”.

With `O=C(C[C@H]1C[C@H]2c3cc(NC(=O)Nc4ccc(C(F)(F)F)cc4)ccc3O[C@H]2[C@@H](CO)O1)NCCc1ccccc1`, the cytotoxicity call was “inactive”.

Consider `Cc1ccc(S(=O)(=O)N(C)C[C@@H]2Oc3ccc(NC(=O)Nc4ccc(C(F)(F)F)cc4)cc3C(=O)N([C@H](C)CO)C[C@H]2C)cc1`, for which the cytotoxicity call is “inactive”.

As to `Cn1nc(-c2ccccn2)nc2c(=O)n(C)c(=O)nc1-2`, the cytotoxicity call is “active”.

For `C[C@@H]1CN([C@@H](C)CO)C(=O)c2cc(NC(=O)C3CCCCC3)ccc2O[C@@H](C)CCCCO[C@@H]1CN(C)C(=O)Nc1cccc2ccccc12`, the cytotoxicity call is “inactive”.

With `C[C@@H]1CN([C@@H](C)CO)C(=O)c2cccc(NC(=O)Nc3ccccc3)c2O[C@@H]1CN(C)C(=O)Nc1cccc2ccccc12`, the cytotoxicity call is “active”.

For `Cn1cnc(S(=O)(=O)N2C[C@@H](O)COC[C@@H]3O[C@@H](CC(=O)NC4Cc5ccccc5C4)CC[C@H]32)c1`, the cytotoxicity call was “inactive”.

Turning to `Cc1noc(C)c1NC(=O)N(C)C[C@@H]1OCCCC[C@@H](C)Oc2ccc(NC(=O)Cc3ccccc3)cc2C(=O)N([C@H](C)CO)C[C@H]1C`, the cytotoxicity call was “inactive”.

Take `C[C@@H]1CN([C@H](C)CO)C(=O)Cc2cc(NS(=O)(=O)c3cn(C)cn3)ccc2O[C@@H]1CN(C)C(=O)Nc1ccccc1`: the cytotoxicity call is “inactive”.

Turning to `C[C@@H]1CCCCO[C@@H](CN(C)C(=O)Nc2cccc3ccccc23)[C@H](C)CN([C@@H](C)CO)C(=O)c2cc(NS(=O)(=O)c3cn(C)cn3)ccc2O1`, the cytotoxicity call is “inactive”.

For the compound `COc1ccc(C#Cc2ccc3c(c2)[C@]2(C(=O)N3)[C@H](C(N)=O)[C@H]3C(=O)O[C@H](c4ccccc4)[C@H](c4ccccc4)N3[C@@H]2c2ccccc2OCCO)cc1`, the cytotoxicity call was “active”.

Take `C[C@@H]1CN([C@H](C)CO)C(=O)c2cccc(NC(=O)c3nc4ccccc4s3)c2O[C@H]1CN(C)C(=O)Nc1cccc2ccccc12`: the cytotoxicity call was “inactive”.

`C[C@H](CO)N1C[C@H](C)[C@@H](CN(C)Cc2ccncc2)Oc2c(NS(=O)(=O)c3ccccc3)cccc2C1=O`: the cytotoxicity call was “inactive”.

As for `CCN(CC)CCCCNc1ncc2cc(-c3cc(OC)cc(OC)c3)c(NC(=O)NC(C)(C)C)nc2n1`, the cytotoxicity call is “active”.

Take `Cc1cc(Nc2ncc(Cl)c(Nc3ccccc3S(=O)(=O)C(C)C)n2)c(OC(C)C)cc1C1CCNCC1`: the cytotoxicity call is “active”.

Consider `C[C@@H]1CN([C@H](C)CO)C(=O)c2cc(NS(=O)(=O)c3ccccc3)ccc2O[C@@H](C)CCCCO[C@@H]1CN(C)Cc1ccccc1`, for which the cytotoxicity call is “inactive”.

Turning to `C[C@H]1O[C@@H](O[C@H]2[C@@H](O)[C@@H](O)[C@@H](O[C@H]3CC[C@]4(C)[C@H]5CC=C6[C@H]7CC(C)(C)[C@H]8C[C@]7(C(=O)O8)[C@@H](O)C[C@]6(C)[C@@]5(C)CC[C@H]4C3(C)C)O[C@@H]2CO)[C@@H](O)[C@@H](O[C@H]2OC[C@@H](O)[C@@H](O)[C@@H]2O)[C@@H]1O`, the cytotoxicity call is “inactive”.

With `C[C@H](CO)N1C[C@H](C)[C@H](CN(C)Cc2ccccc2)Oc2ncc(-c3cccc(C(F)(F)F)c3)cc2C1=O`, the cytotoxicity call was “inactive”.

Regarding `Cc1nnc(SCC2=C(C(=O)[O-])N3C(=O)C(NC(=O)Cn4cnnn4)C3SC2)s1.[Na+]` (stereo not drawn), the cytotoxicity call was “inactive”.

Regarding `C[C@H](CO)N1C[C@H](C)[C@H](CN(C)C(=O)Nc2ccc(C(F)(F)F)cc2)Oc2ccc(NS(C)(=O)=O)cc2C1=O`, the cytotoxicity call is “inactive”.

Regarding `C[C@@H]1CN([C@H](C)CO)C(=O)Cc2cc(NC(=O)Nc3cccc4ccccc34)ccc2O[C@H]1CN(C)CC1CCCCC1`, the cytotoxicity call was “inactive”.

On to `C[C@@H]1CN([C@H](C)CO)C(=O)c2cc(NC(=O)Cc3cn(C)c4ccccc34)ccc2O[C@H]1CN(C)C(=O)Nc1ccc(C(F)(F)F)cc1`, for which the cytotoxicity call was “inactive”.

For the compound `CC(CCC(=O)O)C1CCC2C3C(O)CC4CC(O)CCC4(C)C3CC(O)C12C` (stereo not drawn), the cytotoxicity call is “inactive”.
